# Measured values taken from the supplement of paper PMC12067093, “Discovery and optimisation of a covalent ligand for TRIM25 and its application to targeted protein ubiquitination” (Chemical Science, 2025).
# Of roughly 21,000 targets only a part is listed; those with the largest changes were picked by preference.
# Target: PYCR1_P32322_95_HIVVSCAAGVTISSIEK (UniProt P32322)
# Test: probe-labelled cysteine peptide fold change vs DMSO (competition) (log2 fold change); higher = less target engagement (more negative = stronger competition)
# Settings: THP-1, incubation time: 4 h
# 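Note: competitive chemoproteomic profiling in live THP-1 cells with an iodoacetamide desthiobiotin (IA-DTB) probe, comparing probe-labelled peptide intensities in compound-treated cells against DMSO-treated controls.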
compound,measurement,setting,value
CC1Cc2ccccc2N1C(=O)C1CCCN(C(=O)CCl)C1 (mixture of isomers) [TRIM25 ligand 11 (diastereomer mixture)],probe-labelled cysteine peptide fold change,10 µM,0.0152
same,probe-labelled cysteine peptide fold change,50 µM,0.0688
